AF4-AF9 inh – blocks AF4 peptide binding to human AF9; P42568; inhibition, % at 10 µM; 350,000 compounds, 0.47% hits; AID 651704; AlphaScreen, biotin-AF4 peptide binding to FLAG-AF9;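 active means every replicate reaching a set inhibition limit, whatever the replicate mean, cut at about 25% in these data; inconclusive means mean inhibition reaches that limit but some replicates miss it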;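 further: 0% = plate neutral control median and 100% = total signal loss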
DENV2 CPE – protects cells from dengue virus 2 cytopathic effect; DENV2-infected cells, cytopathic effect rescue, plate reader; CPE inhibition, % at 9.99 µM; 350,000 compounds, 1.7% hits; AID 651640; in the data active means CPE inhibition above about 20%, passing the limit was not always enough; inconclusive means no clear call, values can overlap the other calls; tested in BHK-21 cells;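 further: 0% = median of neutral control wells and 100% = median of positive control wells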
ERp5 block – ERp5 (human) disulfide isomerase inhibition. ERp5 insulin aggregation, absorbance 650 nm, 90 min. AID 651711. inhibition, % at 9.99 µM. 350,000 compounds, 0.05% hits;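 active means mean replicate inhibition above about 25%, with every replicate also reaching it, limit read from the data, passing the limit was not always enough; inconclusive means only one of those two criteria met; inactive means neither criterion met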
Target sequence (Q15084 whole entry, looked up): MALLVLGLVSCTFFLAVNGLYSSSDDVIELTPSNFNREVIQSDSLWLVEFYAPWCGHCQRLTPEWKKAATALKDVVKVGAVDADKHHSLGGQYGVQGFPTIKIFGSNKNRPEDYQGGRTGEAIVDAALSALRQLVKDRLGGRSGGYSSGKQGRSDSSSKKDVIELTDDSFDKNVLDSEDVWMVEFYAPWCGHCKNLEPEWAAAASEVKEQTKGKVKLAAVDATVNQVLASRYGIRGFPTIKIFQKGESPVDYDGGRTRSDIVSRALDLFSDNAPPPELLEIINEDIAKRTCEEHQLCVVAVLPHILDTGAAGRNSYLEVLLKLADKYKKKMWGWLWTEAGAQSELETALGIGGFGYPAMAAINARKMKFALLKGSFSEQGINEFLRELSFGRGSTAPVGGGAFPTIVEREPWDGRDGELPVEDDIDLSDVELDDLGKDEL
PDI inh – blocks human protein disulfide isomerase activity. PDI insulin aggregation turbidity, A650, 90 min. inhibition, % at 10 µM. 350,000 compounds, 0.052% hits. AID 588391;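 active means mean inhibition across replicates of 30% or more, whatever share of single replicates reach that level; inconclusive means mean inhibition below 30% while every single replicate reaches 30%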
ERAP1 inh – ERAP1 (human) enzyme inhibition; Q9NZ08; recombinant ERAP1, Leu-AMC fluorescence, 60 min; inhibition, % at 10.7 µM; 340,000 compounds, 0.15% hits; AID 652197;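 active means mean replicate inhibition of at least 30%, or all replicates individually reaching that 30% level; inactive means mean below 30% and not every replicate reaching it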;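 further: 0% = neutral control wells and 100% = L-leucinethiol positive control wells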
AlphaScreen intf – counter-screen: AlphaScreen signal interference; shares compounds with AF4-AF9 inh; signal luminescence; AC50, µM (top dose mostly 12 µM), for inactives: at the highest dose activity change, negative = inhibition; 530 compounds, 45% hits; AID 720494; cut-off not given, nearly all actives have AC50 up to about 14 µM
Numbers without * were called inactive. The list is not random: actives were taken first. Their share in the collection is about 1.8%.

`COc1ccc2c3c(n(C)c2c1)[C@H](CO)N(C(=O)Cc1ccccn1)CC31CCN(CC2CCOCC2)CC1` gave DENV2 CPE 6.8.
NC(=O)CC(NC(=O)Cc1ccc(Br)cc1)c1ccc(NC2CCN(Cc3ccccc3)CC2)c([N+](=O)[O-])c1 (configuration not stated) was read as AF4-AF9 inh -13.6, DENV2 CPE -3.4, ERp5 block 2.5 and PDI inh -3.3.
`CC(C)C[C@@H](CN=[N+]=[N-])N1CCN(C)CCC1=O` gave AF4-AF9 inh -7.5, DENV2 CPE -13.2, ERp5 block -1.0, PDI inh -2.9 and ERAP1 inh -4.7.
COc1ccc(CC(=O)Nc2ccc(/C(C)=N/NC(=O)c3ccc(OC)cc3OC)cc2)cc1 was read as AF4-AF9 inh -0.5, DENV2 CPE 2.4, ERp5 block -0.8, PDI inh -5.3 and ERAP1 inh 1.5.
Screening C[C@@H]1CCCCO[C@@H](CN(C)Cc2ccccc2)[C@H](C)CN([C@@H](C)CO)C(=O)c2cc(NC(=O)Nc3cccc4ccccc34)ccc2O1 returned AF4-AF9 inh 11.0, DENV2 CPE -25.6, ERp5 block -4.0 and ERAP1 inh -1.4.
For Cc1ccsc1/C=N/N1CCN(Cc2ccccc2)CC1 the results were AF4-AF9 inh 27.2*, DENV2 CPE 6.2, ERp5 block -1.1, PDI inh -10.9, ERAP1 inh -3.0 and AlphaScreen intf -17.1%.
`CCCNC(=O)C[C@@H]1CC[C@@H]2[C@H](COC[C@H](O)CN2C(=O)C2CCOCC2)O1` gave AF4-AF9 inh -1.7, DENV2 CPE -2.1, ERp5 block -2.9 and ERAP1 inh 0.3.
`CC(C)C(=O)Nc1ccc2c(c1)C(=O)N(C)[C@@H]1CC[C@@H](CC(=O)NCCc3ccccc3)O[C@@H]1CO2` gave DENV2 CPE -0.9.
Screening COc1ccccc1-c1ccccc1[C@@H]1[C@@H](CO)N(C(=O)C2CCC2)[C@H]1C#N returned AF4-AF9 inh 4.2, DENV2 CPE -10.5, ERp5 block -1.4 and ERAP1 inh 1.6.
N#C/C(C(N)=O)=c1/ccc2c(c1)N1C3=C(CCCC3)CC3CCCCC31N=2 (configuration not stated) was read as AF4-AF9 inh 84.5* and AlphaScreen intf 2.71µM*.
`COc1ccc(-c2ccccc2[C@H]2[C@@H](C#N)N(C(=O)NC3CCCC3)[C@H]2CO)cc1` gave AF4-AF9 inh 0.4, DENV2 CPE inconclusive, ERp5 block 6.5 and ERAP1 inh 2.0.
CC(C)N1CCN(c2ccc(OCC3COC(Cn4cncn4)(c4ccc(Cl)cc4Cl)O3)cc2)CC1 (configuration not stated) was read as AF4-AF9 inh 20.1, DENV2 CPE -12.9, ERp5 block 4.0, PDI inh -2.6, ERAP1 inh -3.7 and AlphaScreen intf -30.8%.
For Cc1ccc2nc(-c3ccccn3)c(NC3CCCC3)n2c1 the results were AF4-AF9 inh 32.1*, DENV2 CPE 1.3, ERp5 block 3.6, PDI inh -3.0, ERAP1 inh 0.5 and AlphaScreen intf -20.8%.
Cn1cc(CN2CCC(C(=O)NC(c3ccc(F)cc3)c3ccc4ccccc4n3)CC2)c2ccccc21 (configuration not stated) was read as AF4-AF9 inh 25.3*, DENV2 CPE -8.6, ERp5 block 3.1, PDI inh 12.3, ERAP1 inh -1.2 and AlphaScreen intf -34.2%.
Screening CN=c1scc(-c2cccs2)n1/N=C/c1ccccc1O returned AF4-AF9 inh 30.9*, DENV2 CPE -1.7, ERp5 block -2.2, PDI inh 2.1, ERAP1 inh 11.9 and AlphaScreen intf -22.6%.
Screening Cc1ccc2c(c1)c1c3n2CCCN(Cc2ccccc2)C3CCC1 (configuration not stated) returned AF4-AF9 inh 31.8*, DENV2 CPE -0.6, ERp5 block 2.0, PDI inh 2.3, ERAP1 inh -0.2 and AlphaScreen intf -10.8%.
COC(=O)C1=CC(C(=O)c2cccs2)=NN(c2ccc(OC)cc2)C1C(=O)OC (configuration not stated) was read as AF4-AF9 inh 32.4*, DENV2 CPE -1.7, ERp5 block 2.4, PDI inh -0.4, ERAP1 inh -3.3 and AlphaScreen intf -25.1%.
